# Whole data set: some 25,000 sequences, median “ln(normalized median fluorescence intensity)” near 9.7, cut for the highest 2% near 11. This excerpt belongs to a sample that is enriched for the highest values.
# System: PfAP2-HC AP2 domain (GST-tagged)
# Experiment: gcPBM binding intensity (ln(normalized median fluorescence intensity)); higher = stronger DNA binding
# Method in brief: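 The binding buffer was 1× PBS containing 1% milk, 0.2 mg/ml BSA, 0.5% salmon testes DNA and 0.03% Triton X-100. In it, GST-tagged P. falciparum DNA-binding domains expressed in E. coli were applied for 1 h to an Agilent 4 × 180k array of primer-extended double-stranded 36-bp intergenic genomic probes plus negative controls. Binding intensity, read with Alexa488 anti-GST antibody and a 488 nm scan, is the highest Masliner-normalised natural-log median intensity across replicate spots of either probe orientation.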
row,Sequence,gcPBM binding intensity (ln)
1,TACATATATAAAAAAACACACACATATATATATATA [CACACA_site8315],9.93
2,TATATACACCCACATACACACAAATAAAAAAACACC [CACACA_site3414],10.5
3,AAATAAATACTAGGCACACACACATATATATATATA [CACACA_site2079],11
4,ACAAGAGAAAAAAATACACACAAGATAAAAATGTAT [CACACA_site607],9.95
5,ACCTATTTCAAACACACACACACACCCACAAACATA [CACACA_site977],10.9
6,CATACATATAAACACACACACACACCCACCCACAAA [CACACA_site8059],10.6
7,AAAAATAAAATATATACATGCATATACATATTATAT [TGCATGCA_site668],9.65
8,TAGAAAAAATAAAATAGTACACATCCAAAAAAAAAA [XGTACX_site7829],9.71
9,CACAGACACGGACACACACACATATATATATATATA [CACACA_site5248],10.4
10,TTATATGTATATATAGTGCAGAACAAAAGATTATAT [GTGCAC_site9599],9.7
11,CAAGGAACCAGACACACACACATAAATGTATATATA [CACACA_site752],10.2
12,TATGGTATATACAACACACACACATATGTATATATA [CACACA_site927],10.9
13,TATATATAAAAAACATGTACACAAATTTACATACAT [XGTACX_site4777],9.79
14,AAAAGGAAAAATATCACACATATATATATATATATA [CACACA_site5586],9.69
15,CATACATACATACATACACACATACATATGTATTTA [CACACA_site5384],9.99
16,CAAAAGGATATGCACACACACACACGGATATTTATA [CACACA_site7099],11.4
17,TATTATATCTTATATGTATATTCCCACAAATTATAT [GTGCAC_negctrl_site362],9.59

row,Sequence,gcPBM binding intensity (ln)
1,ATTTTGTGTAGTGATGCATGTTATATATATATTTGA [TGCATGCA_site422],9.83
2,TAAAAAATATAAACTGCACACACACTAATAAAGAAA [CACACA_site8119],11.1
3,AAAAAATTAAAAATACGTACATATATACATATATAT [XGTACX_site4621],9.71
4,AACATTATAAGACACACACACACATATATATATATA [CACACA_site8259],10.8
5,AAGGATATAACATACACACACACACCGATATATATA [CACACA_site6136],10.6
6,TATATATATTTATGCACACAAAATATATTATATAAT [CACACA_site5955],9.67
7,CGCACAGACGGACACACACACACATATATATATATA [CACACA_site5249],11.1
8,GAGAACATTGATACACGTACATAAGTTATAAGTATT [XGTACX_site7665],9.71
9,AATATATAGCTAAAAACACACAAATATATACACATA [CACACA_site9203],9.97
10,TACAAAATGGGGAACACACACATATATAAATAAATA [CACACA_site7751],11.1
11,ATAAAAAAAAGAAAAACACACACATATATATATATA [CACACA_site8243],10.4
12,TACACCCACCCACATACACACACATACACATATATA [CACACA_site8503],10.8
13,CATACTCACCAACACACACACACACCCATATAGAAT [CACACA_site592],11.1
14,ATGGATTATACGTGCACACATATATACAAATAAATA [CACACA_site640],9.81
15,CTTATATTAAAACACACACACGCACAAAACAGAAAT [CACACA_site1462],11
16,AGTATACACAGACACACACACACATATATATATATA [CACACA_site8510],10.9

# From the supplement of paper PMC11417369
